G9a inh: inhibitors of human histone lysine methyltransferase G9a; Q96KQ7; G9a H3K9 monomethylation, AlphaScreen, 2 h; Potency, µM (doses to about 102 µM), without a hit: at the top dose activity, negative = inhibition, usual class: inhibitors; 8.8% of 350,000 active; AID 504332; further: on the % scale 0 is the no-effect control and ±100 the full control effect; nearly all actives have a fitted effect of over 75% in size
Target sequence (Q96KQ7 913-1193 limits assumed): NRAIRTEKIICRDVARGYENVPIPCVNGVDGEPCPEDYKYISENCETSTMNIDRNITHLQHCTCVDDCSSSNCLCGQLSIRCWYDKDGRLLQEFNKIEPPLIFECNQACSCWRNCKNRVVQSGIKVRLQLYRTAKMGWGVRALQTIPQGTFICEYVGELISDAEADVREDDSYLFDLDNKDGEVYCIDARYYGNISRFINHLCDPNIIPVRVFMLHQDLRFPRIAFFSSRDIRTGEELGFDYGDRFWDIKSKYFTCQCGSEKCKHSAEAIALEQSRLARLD
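Step 1: enzyme (final 20 nM) with compound, 15 min RT. Step 2: substrate peptide 500 nM and SAM 20 uM, 2 h RT. Step 3: anti-H3K9me1 antibody and AlphaScreen beads, 10 min, then plate read.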
Sfp inh: inhibitors of Bacillus subtilis Sfp phosphopantetheinyl transferase; Q9F4F7; Biochemical Sfp PPTase activity, qHTS; Potency, µM, for the others: largest response in the series, negative = inhibition, usual class: inhibitors; 3.5% of 310,000 active;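 further: the enzyme is Sfp with the accession as filed and its product quenches rhodamine fluorescence; 0% = enzyme reaction without inhibitor and -100% = no enzyme wells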
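Reaction rates are the 30-min fluorescence difference (ex 525, em 598 nm) in wells containing 15 nM Sfp, 5 uM rhodamine-CoA and 12.5 uM BHQ-2-YbbR at pH 7.6 with 10 mM MgCl2.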
JMJD2A Tudor inh: blocks the human JMJD2A Tudor domain; 4.4% of 390,000 active; AlphaScreen JMJD2A-Tudor / H3K4me3 peptide binding; O75164; AID 504339; Potency, µM (titrated, usually from 114 µM), for the others: at the top dose activity change, negative = inhibition, most hits filed as inhibitors; further: on the % scale 0 is the no-effect control and ±100 the full control effect; nearly all actives have a fitted effect of over 50% in size
PLK1 PBD block: PLK1 (human) polo-box domain binding inhibition | 2.8% of 360,000 active | Plk1 PBD binding of FITC phosphopeptide, fluorescence polarization | P53350 | Potency, µM, inactives show max response, negative = inhibition, most hits filed as inhibitors | AID 720504; further: series mostly up to about 57 µM; on the % scale 0 is the no-effect control and ±100 the full control effect; nearly all actives have a fitted effect of over 65% in size
HP1b binding inh: HP1-beta chromodomain-methylated histone interaction inhibition; AlphaScreen HP1-beta / biotin-H3K9me3 peptide binding; Potency, µM (doses to about 114 µM), for inactives: at the top dose activity change, negative = inhibition, usual class: inhibitors; 0.56% of 390,000 active; P83916; further: nearly all actives have a fitted effect of over 70% in size
Target sequence (P83916 whole entry, looked up): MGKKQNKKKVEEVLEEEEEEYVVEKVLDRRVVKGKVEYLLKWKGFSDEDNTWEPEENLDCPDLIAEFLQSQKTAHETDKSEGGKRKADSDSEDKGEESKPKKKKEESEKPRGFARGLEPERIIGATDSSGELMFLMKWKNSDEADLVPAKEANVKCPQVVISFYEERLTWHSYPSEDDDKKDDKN
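AlphaScreen: HP1-beta (50 nM) preformed 30 min with biotin-H3(1-18)K9me3 peptide (50 nM) in PBS pH 7.4, 0.01% Tween-20. Compound added for 30 min at RT, then streptavidin donor/nickel chelate acceptor beads (10 ug/mL) for 30 min.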
BAZ2B inh: blocks human BAZ2B. AlphaScreen BAZ2B-H3K14Ac peptide displacement. Potency, µM (highest dose often 114 µM), without a hit: top-dose activity change, negative = inhibition, most hits filed as inhibitors. 4.4% of 360,000 active. AID 504333. Q9UIF8; further: on the % scale 0 is the no-effect control and ±100 the full control effect; nearly all actives have a fitted effect of over 60% in size
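In this displacement format the biotinylated H3(5-23) peptide acetylated at Lys14 serves as ligand at 50 nM, with BAZ2B at 50 nM in PBS pH 7.4 containing 0.01% Tween-20. Donor and acceptor beads are 10 ug/mL final.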
Numbers without * were called inactive; ? = inconclusive; · = no result given; [ ] = remark or other dose. Most compounds without a hit are left out; they make up all but 12% or so of the library. The call rests on the fitted dose curve; in most records, active means well fitted curve in the direction sought with a large enough effect; inconclusive means small, poorly fitted or top-dose-only effect, or another doubt; inactive means no such curve, though single readings can be large; an effect the other way counts as inactive or inconclusive. Potency means the concentration at half of the fitted maximal effect.

SMILES	G9a inh	Sfp inh	JMJD2A Tudor inh	PLK1 PBD block	HP1b binding inh	BAZ2B inh
CN(C(=S)NC(=O)C1CCCC1)c1ccccc1	·	·	·	29.9µM*	·	·
Cc1cc(C)cc(NC(=O)CSc2n[nH]c(-c3cccnc3)n2)c1	11.8%	7.8%	-11.2%	-13.7%	21.1%	3.6%
COc1ccc(CNC(=O)C2CCCN(S(=O)(=O)c3ccc4c(ccn4C)c3)C2)c(OC)c1 (centres undefined)	8.3%[59 µM]	·	-20.4%	·	13.7%[57 µM]	-11.6%
O=C(N=C1SCC(=O)N1c1ccccc1Cl)c1ccco1	50.1µM*	-3.6%	-24.4%	-4.6%	35.7%	-3.8%
O=C1CC(=O)N(Cc2ccco2)C(=S)N1	8.91µM*	22.4µM*	56.2µM*	21.2µM*	-11.8%	20µM*
COc1cc(/C=C/C(=O)O)cc(Br)c1O	19.5%[12.7 µM]	29.6%	-3.8%	-0.2%	28.1%	?
O=C(C1COc2ccccc2O1)N1CCN(c2nc3c(F)cccc3s2)CC1 (centres undefined)	-14.9%[59 µM]	·	-10.7%	·	16.3%	-13.6%
O=C(Cc1ccccc1)NCCS(=O)(=O)N1CCN(c2ccccc2)CC1	50.1µM*	·	-19.2%	0.7%	1.5%	6.5%
Cc1nc(-c2ccccc2)sc1-c1ccc(SCC(=O)NCc2ccc(F)cc2)nn1	-4.7%[59 µM]	·	-14.7%	·	12.2%	-6.5%
O=C(Nc1nccs1)C1CCCN(S(=O)(=O)c2cccnc2)C1 (centres undefined)	-11.2%	-3.4%	?	21.2µM*	13.3%	-5.5%
COc1cc(C(=O)Nc2nc(C)c(Cc3ccc4c(c3)OCO4)s2)cc(OC)c1OC	3.98µM*	-86.0%	?	9.47µM*	?	-35.0%
C/C(CC(=O)NC(C)(C)C)=N\NC(=O)c1ccccc1N	?	-6.8%	39.8µM*	23.8µM*	4.2%	-20.3%
COc1ccc(S(=O)(=O)Nc2ccc(N3CCOCC3)cc2)cc1Br	10µM*	3.6%	?	-11.1%	-17.0%	?
Cc1c(CCO)c(=O)[nH]n1S(=O)(=O)c1ccc(Cl)cc1Cl	38.2%	14.7%	-19.9%	-3.4%	32.8%	-1.8%
CC(C)C[C@@H](CN)NC(=O)c1nc[nH]c1C(=O)N[C@@H](C)C(=O)CNC[C@H](C)NC(=O)c1nc[nH]c1C(=O)N[C@@H](C)C(=O)O	·	·	50.1µM*	?	58.8%	·
COc1ccc(-c2cc(-c3cccs3)c(C#N)c(SCC(=O)NCc3ccccc3)n2)cc1	1.2%	-3.4%	0.3%	0.8%	30.7%	2.5%[57.1 µM]
Cc1ccc(NC(=O)CC(C)S(=O)(=O)c2ccc3c(c2)NC(=O)CO3)c(C)c1 (centres undefined)	1.3%[59 µM]	·	-10.9%	·	19.6%	2.1%
CCOC(=O)C1CCN(C(=O)CSCc2nc(-c3ccc(OCC)cc3)oc2C)CC1	-13.2%[59 µM]	15.7%	-25.1%	-8.1%	-1.6%	-7.8%
COc1cc(/C=N/NC(=O)C(Cc2c[nH]c3ccccc23)NC(=O)OCc2ccccc2)cc([N+](=O)[O-])c1O (centres undefined)	8.91µM*	-12.4%	39.8µM*	?	?	44.7µM*
O=C(Nc1ccccc1Cl)c1ccc2ccccc2c1	·	-5.7%	2.0%	-8.2%	44.4%	9.0%
COc1ccc(/C=C2\Sc3ccc(C(=O)N4CCN(Cc5ccccc5)CC4)cc3N(C)C2=O)cc1OC	70.8µM*	-2.2%	?	-11.7%	-28.1%[57 µM]	?
N#Cc1ccccc1NC(=O)C(=O)NCCCN1CCCC1=O	-31.6%	·	-15.5%	-8.1%	0.2%	-6.0%
COC(=O)Cc1c(C)c2ccc(OCc3nn[nH]n3)cc2oc1=O	?	-2.5%	-11.3%	-0.2%	11.9%	-34.5%
Cn1c(CS/C(N)=N/N=C/c2ccccc2)c(Br)c(=O)n1-c1ccccc1	35.5µM*	44.7µM*	50.1µM*	23.8µM*	-5.9%	?
Cc1ccc(S(=O)(=O)c2nc(C)oc2NCc2ccccc2)cc1	8.91µM*	?	·	·	·	2.7%
CC(C)=CCC/C(C)=C/CNC(=O)C[C@H]1C[C@H](C(=O)N2CCOCC2)[C@@]2(C)c3[nH]c4cc(-c5ccco5)ccc4c3CCN2C1=O	·	·	39.8µM*	-4.1%	?	·

Screens: PubChem BioAssay, National Center for Advancing Translational Sciences (NCATS)
